Screens from PubChem.
MEKK2 WT-MEK5: raises or lowers MEK5 binding to wildtype human MEKK2 PB1 domain; Q9Y2U5; bead flow cytometry, Alexa488-MEK5 binding to MEKK2 WT; actives lie on both sides; binding response (% of control), % at 10 µM; 290,000 tested, 1.1% active; AID 1531; in the data active = binding response below about 67% or above about 130%
MEKK3 PB1 HTS: MEKK3-MEK5 PB1 interaction, increase or decrease. Q99759. bead-based flow cytometry, Alexa488-MEK5 binding to MEKK3; actives lie on both sides; 0 = blocked by unlabeled MEK5, 100 = vehicle. binding response (% of control), % at 10 µM. 290,000 tested, 1.4% active. AID 1529;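 active = binding response more than 3 SD above or below the average of its plate-row segment, actives on both sides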;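 also: Alexa488 bead fluorescence after subtracting the streptavidin-only scavenger bead signal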
FID counter: displaces DNA intercalator in HCV helicase counter-screen; DNA fluorescent intercalator displacement, fluorescence; inhibition, % at 7.9 µM; 290,000 tested, 0.17% active; in the data active = inhibition above about 37%;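 also: 0% = vehicle and 100% = reference compound; higher means more ethidium bromide displaced from hairpin DNA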
MEKK2 mut-MEK5: signal of MEK5 binding to mutant human MEKK2 PB1 domain. bead flow cytometry, Alexa488-MEK5 binding to MEKK2 mutant. percent response, % at 10 µM. 290,000 tested, 0.35% active. AID 1530; in the data active = percent response above about 24%, passing the limit was not always enough
dFosB activator: mouse delta FosB homodimer activation. 340,000 tested, 0.99% active. P13346. AID 493131. purified delta FosB, TAMRA-CDK5 oligo fluorescence polarization; percent of positive-control signal above neutral wells. activation, % at 25 µM;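 active = mean activation above about 17%, with every replicate also reaching it, limit read from the data, passing the limit was not always enough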
* marks the source's active call; other numbers are inactive results; u = inconclusive; x = not tested or not shown; [ ] = dose if it differs, or a comment. An excerpt weighted towards active compounds, which were near 2.9% of everything screened.

SMILES	MEKK2 WT-MEK5	MEKK3 PB1 HTS	FID counter	MEKK2 mut-MEK5	dFosB activator
O=C(CN1N=C(c2ccc(Cl)cc2)CCC1=O)NCCN1CCc2ccccc2C1	106	105	-2	1	-4
CCCN1C(=O)/C(=C/c2ccc3c(c2)OCO3)NC1=S	96	103	0	0	-5
CC(OC(=O)c1cc2c(s1)CCCCC2)C(=O)NC(N)=O (stereo unspecified)	92	100	-10	10	u
Cc1ccc(C(=O)Nc2ccc3cn[nH]c3c2)cc1S(=O)(=O)N1CCOCC1	97	102	-15	-2	-12
O=C(COc1ccc(Cl)cc1Br)N1CCN(c2ccccc2)CC1	103	101	-9	5	7
CCCN1CCN(C(=O)C2CCN(c3nnc(C)c4c(C)n(-c5ccc(C)cc5)nc34)CC2)CC1	109	113	18	134*	-1
COc1ccc2c(Cl)c(C(=O)N/N=C/c3c(C)[nH]c4ccccc34)sc2c1	48*[inhibitor]	96	-5	22	1
COc1ccc(-c2csc(NC3CCCCC3)n2)c(OC)c1	-4.0*[inhibitor]	98	0	2	-7
CSc1nc2nc3c(cc2c(=O)n1-c1ccccc1)COC(C)(C)C3	95	96	-19	-5	-8
Cc1ccc(N2C(=O)N3[C@H](c4ccc(F)cc4)[C@@H]4C(=O)N(C5CCCCC5)C(=O)[C@@H]4[C@]3(C)C2=O)cc1	112	105	-36	1	1
O=C(NCCCN1CCCC1)C1CCN(C(=O)c2cc3sccc3n2Cc2ccc(F)cc2)CC1	168*	109	26	28*	10
N=c1n(CCN2CCCC2)c2ccccc2n1CC(O)c1ccc(Cl)c(Cl)c1 (stereo unspecified)	152*	104	48*	4	3
COc1ccc(/C=C2\SC(=S)N(CCC(=O)Nc3cccc(O)c3)C2=O)cc1	92	99	-4	-1	25*
CN(C)CCOc1ccccc1Cc1ccccc1	-18*	78	9	-2	-2
O=C1Nc2cc(C(=O)NCCN3CCCCCC3)ccc2S/C1=C\c1ccccc1	219*	110	21	43*	u
O=C(NN1CCN(Cc2ccccc2)CC1)c1ccc(Cl)cc1	98	101	3	-3	-5
COc1ccc(-c2cc(C(=O)Nc3cc(C)n(Cc4ccc(Cl)cc4)n3)no2)cc1OC	109	109	-4	6	32*
Cc1ccccc1Nc1nc(N)c2ccccc2n1	173*	161*	6	28	-3
Cn1cc(S(=O)(=O)NCc2ccco2)c(=O)n(C)c1=O	113	105	7	10	-2
O=S(=O)(Cc1ccccc1)N1CCc2ccccc21	x	90	-5	74*	x
CCN(C(=O)CSc1nc2ccccc2c(=O)n1CCOC)C1CCS(=O)(=O)C1 (stereo unspecified)	x	x	-2	x	3
O=C(CN1CCN(C(=O)c2cccc(-n3cnnn3)c2)CC1)Nc1ccccc1Cl	x	x	x	x	0
COc1cccc(C(=O)O[C@H]2[C@H](C)NS(=O)(=O)[C@H]3C[C@@H]4C=C[C@]23O4)c1	x	x	x	x	-6
Cc1ccc(-c2nn(-c3ccccc3)c3[nH]c(=O)c(CNCc4ccccc4)cc23)cc1	94	102	6	4	21*
CCOC(=O)C1CCN(CCC(=O)Nc2ccccc2)CC1	102	105	-1	-1	-1
COc1ccc(/C=C2\SC(=S)N(CC(=O)NC3CCS(=O)(=O)C3)C2=O)cc1 (stereo unspecified)	108	103	-26	9	47*
CCN(CC)CCSc1nc2ccccc2c(=S)n1-c1ccccc1	120	105	45*	-8	x
CN(C)c1ccc(N=Nc2nc3ccccc3n2C)cc1	85	85	34	-11	21*
O=C(COC(=O)COc1ccc(Cl)cc1)Nc1ccc2c(c1)OCCO2	x	x	x	x	-8
COc1cc(CN2CCN(c3cccc(C)c3C)CC2)cc([N+](=O)[O-])c1O	212*	91	6	242*	-4
